SMILES strings stand for the structures. About 83,000 compounds went through this panel and 20% of them were active in at least one assay; those are over-represented in the sample as a whole.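 Compound tested at a single concentration for 48 hours in 96-well plates; a percent growth value below 10 was scored as active.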 Values without a mark were called inactive. Activity calls are given as the source filed them.

Among the test systems are HCT-15 colon; HT29 colon; SNB-19 CNS; U251 CNS; PC-3 prostate; SK-MEL-5 melanoma; UACC-62 melanoma; LOX IMVI melanoma; SK-MEL-28 melanoma; EKVX NSCLC; SN12C renal; UO-31 renal; TK-10 renal; ACHN renal; CAKI-1 renal; A498 renal; MOLT-4 leukemia; SK-MEL-2 melanoma; CCRF-CEM leukemia.
Assay in all cases: NCI-60 one-dose screen, 48 h (100 = growth as untreated, 0 = no growth, -100 = all killed)
Holding throughout (details): 10 µM unless noted

For the compound `Oc1ccc(Cl)cc1-c1cc(-c2ccc(F)cc2)n[nH]1`, the growth was 30% with HCT-15 colon; 98.7% in the assay with HT29 colon; 77.6% with SNB-19 CNS; 63.8% with U251 CNS; 63.8% in the assay with PC-3 prostate; 45.2% in the assay on SK-MEL-5 melanoma. Further, the growth was 59.2% in the assay on UACC-62 melanoma; 61.3% in the assay with LOX IMVI melanoma; 105% with SK-MEL-28 melanoma; 50.6% in the assay with EKVX NSCLC; 66.6% in the assay on SN12C renal; 37.5% in the assay on UO-31 renal. The growth with TK-10 renal was 114%; with ACHN renal, 74.3%; with CAKI-1 renal, 50.4%; in the assay with A498 renal, 69.6%; in the assay on MOLT-4 leukemia, 60.9%.

Take `O=C1CS/C(=N\Nc2cc(=O)[nH]c3ccccc23)N1c1ccccc1`: the growth was 94.5% in the assay on HCT-15 colon; 98.6% in the assay on HT29 colon; 90.7% with SNB-19 CNS; 95% with U251 CNS; 80.9% with PC-3 prostate; 96.2% in the assay on SK-MEL-5 melanoma. Besides, the growth is 85.5% with UACC-62 melanoma; 88.2% in the assay with LOX IMVI melanoma; 100% in the assay with SK-MEL-2 melanoma; 87.3% in the assay on EKVX NSCLC; 94.1% with SN12C renal; 69.7% with UO-31 renal. For the same compound, the growth is 111% with TK-10 renal; 93.6% with ACHN renal; 81.3% in the assay on CAKI-1 renal; 81.7% with A498 renal; 86.2% in the assay on CCRF-CEM leukemia; 98.8% in the assay on MOLT-4 leukemia.

With `O=[N+]([O-])c1cc(Cl)c2[nH]c3c(Cl)cc([N+](=O)[O-])cc3c2c1`, the growth was 11.3% with HCT-15 colon; -38.3% (active) in the assay on HT29 colon; 15.9% in the assay on SNB-19 CNS; -22.7% (active) in the assay on U251 CNS; 4.26% (active) in the assay on PC-3 prostate; -60.7% (active) with SK-MEL-5 melanoma. For the same compound, the growth in the assay on UACC-62 melanoma is 9.86% (active); in the assay on LOX IMVI melanoma, 6.56% (active); in the assay on EKVX NSCLC it was -10.2% (active); in the assay with SN12C renal, 2.7% (active); with UO-31 renal it was -13.9% (active); in the assay on TK-10 renal, -23.1% (active). The growth in the assay with ACHN renal was -10.3% (active); with CAKI-1 renal, -34.1% (active); in the assay on A498 renal, -26.6% (active); with CCRF-CEM leukemia it was -39.9% (active); in the assay with MOLT-4 leukemia, -41.8% (active).

Consider `COc1cccc(CC(C)=C(c2ccc(OCCN(C)C)cc2)c2ccc(OCCN(C)C)cc2)c1`, for which the growth was -37.8% (active) in the assay with HCT-15 colon; -72.7% (active) in the assay with HT29 colon; 15.2% in the assay with SNB-19 CNS; -77.8% (active) with U251 CNS; 15.6% in the assay with PC-3 prostate; -95.1% (active) in the assay on SK-MEL-5 melanoma. In addition, the growth with UACC-62 melanoma is -90.7% (active); with LOX IMVI melanoma it was -84.3% (active); with SK-MEL-2 melanoma, 14%; in the assay with EKVX NSCLC, 62%; in the assay on SN12C renal, -12.2% (active); in the assay on UO-31 renal, -91.3% (active). The growth in the assay on TK-10 renal is -15.2% (active); in the assay on ACHN renal, -82.4% (active); with A498 renal, 76.8%; in the assay with CCRF-CEM leukemia, -19.5% (active); in the assay on MOLT-4 leukemia it was -25.5% (active).

As for `COc1ccc(C2=C(c3cc(OC)c(OC)c(OC)c3)C(=O)CC2)cc1`, the growth is 24.2% in the assay on HCT-15 colon; -5.43% (active) with HT29 colon; 35.1% in the assay with SNB-19 CNS; 21.7% with U251 CNS; 38.3% in the assay on PC-3 prostate; -33.6% (active) in the assay on SK-MEL-5 melanoma. Besides, the growth was 32.7% with UACC-62 melanoma; 19.6% in the assay with LOX IMVI melanoma; 40% in the assay on EKVX NSCLC; 26.4% in the assay on SN12C renal; 46.2% in the assay on UO-31 renal; 60.6% in the assay on TK-10 renal. For the same compound, the growth in the assay on ACHN renal was 37.8%; in the assay on CAKI-1 renal it was 53.5%; in the assay with A498 renal, -4.31% (active); in the assay on MOLT-4 leukemia, 17.4%.

For the compound `COc1ccc(/C=C/c2c(C(C)=O)c(C)nc3ccccc23)cc1`, the growth with HCT-15 colon is 95.8%; with HT29 colon, 80.1%; with SNB-19 CNS it was 82.1%; in the assay on U251 CNS, 94.8%; in the assay with PC-3 prostate it was 76.1%; in the assay on SK-MEL-5 melanoma, 33.3%. In addition, the growth in the assay with UACC-62 melanoma was 52.4%; in the assay on LOX IMVI melanoma it was 96.6%; with SK-MEL-2 melanoma, 75.8%; with EKVX NSCLC, 81.7%; in the assay on SN12C renal, 85.6%; in the assay on UO-31 renal, 65.1%. Besides, the growth was 77.9% in the assay on TK-10 renal; 84.5% in the assay on ACHN renal; 81.4% in the assay with CAKI-1 renal; 72.8% in the assay with A498 renal; 77.7% in the assay on CCRF-CEM leukemia; 73.1% in the assay on MOLT-4 leukemia.

Take `O=C(NNC(=O)N1c2ccccc2C=Cc2ccccc21)c1ccccc1`: the growth is 101% with HCT-15 colon; 103% in the assay with HT29 colon; 100% in the assay on SNB-19 CNS; 109% in the assay with U251 CNS; 98.5% in the assay on PC-3 prostate; 104% in the assay on SK-MEL-5 melanoma. In addition, the growth in the assay with UACC-62 melanoma is 101%; in the assay with LOX IMVI melanoma it was 104%; with SK-MEL-2 melanoma, 119%; in the assay on EKVX NSCLC, 91.7%; in the assay with SN12C renal it was 102%; in the assay with UO-31 renal, 96%. In addition, the growth was 96% with TK-10 renal; 102% in the assay with ACHN renal; 97.3% with CAKI-1 renal; 103% in the assay with A498 renal; 98.9% in the assay on CCRF-CEM leukemia; 102% in the assay on MOLT-4 leukemia.

With `O=C(NCc1cn(Cc2cccc(Oc3ccccc3)c2)nn1)c1cccnc1Nc1ccc(F)cc1`, the growth in the assay with HCT-15 colon is 31.3%; in the assay with HT29 colon, 38.3%; in the assay on SNB-19 CNS, 72.9%; with U251 CNS it was 55.3%; in the assay on PC-3 prostate, 89.3%; in the assay on SK-MEL-5 melanoma it was 40.8%. The growth is 43% in the assay with UACC-62 melanoma; 54.4% in the assay on LOX IMVI melanoma; 61.8% with EKVX NSCLC; 44.4% with SN12C renal; 59.3% in the assay on UO-31 renal; 83.8% with TK-10 renal. For the same compound, the figures for the growth in the assay on ACHN renal, in the assay with CAKI-1 renal and with A498 renal were 72.3%, 53.9% and 26.5%, respectively.

As for `COc1ccc(-c2ccc(-c3ccc(C(=N)N)cn3)s2)cc1OC`, the growth with HCT-15 colon was 99.8%; with HT29 colon, 65.5%; with SNB-19 CNS, 94.7%; with U251 CNS it was 88.3%; in the assay with PC-3 prostate it was 93.5%; with SK-MEL-5 melanoma it was 88.7%. Moreover, the growth is 98.1% in the assay on UACC-62 melanoma; 98% in the assay with SK-MEL-28 melanoma; 109% with SK-MEL-2 melanoma; 89.1% in the assay with EKVX NSCLC; 90.6% in the assay with SN12C renal; 85.7% in the assay with UO-31 renal. Also, the growth is 128% with TK-10 renal; 93.8% in the assay on ACHN renal; 110% with CAKI-1 renal; 78.5% in the assay with A498 renal; 97.6% with CCRF-CEM leukemia.

For the origin of these results see PubChem BioAssay (NCI).
